Reference: PubChem BioAssay (NCI)
This is part of a sample that, as a whole, favours compounds with a hit. Of some 79,000 tested, about 15% had one in any assay. Values without a mark were called inactive. The source made the active and inactive calls. Cut-off read from the data, not from the text of the source: active = growth inhibition above about 70%; inactive = the rest.

Experiments:
[1] = NCI Yeast Anticancer Drug Screen. Data for the rad50 strain (AID 155);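 note: 0% = growth of vehicle-only cultures of the same strain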; details: S. cerevisiae rad50 strain growth inhibition, hits give high values
Procedure, shortened: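 Yeast carrying a defined DNA repair defect were exposed to test compounds, and growth was compared with vehicle-treated controls to give percent inhibition.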

[2] = NCI Yeast Anticancer Drug Screen. Data for the mec2-1 strain (AID 157); details: S. cerevisiae mec2-1 strain, hits give high values
Procedure, shortened: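 Yeast mec2-1 mutant treated with compound. Readout: growth inhibition vs vehicle controls.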

[3] = NCI Yeast Anticancer Drug Screen. Data for the sgs1 mgt1 strain (AID 161);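 note: 0% = growth of cultures given vehicle only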; details: S. cerevisiae sgs1 mgt1 strain, hits give high values
Procedure, shortened: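 Test agents were incubated with a DNA-repair-mutant yeast strain. Growth was then read and compared against vehicle-treated controls.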

[4] = NCI Yeast Anticancer Drug Screen. Data for the cln2 rad14 strain (AID 165);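 note: 0% = growth equal to vehicle treated cultures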; details: S. cerevisiae cln2 rad14 strain, hits give high values
Procedure, shortened: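 cln2 rad14 yeast strain; compound exposure; growth inhibition read vs vehicle controls.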

[5] = NCI Yeast Anticancer Drug Screen. Data for the bub3 strain (AID 167); details: S. cerevisiae bub3 mutant strain, hits give high values
Procedure, shortened: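 Compounds were applied to a genetically altered yeast strain carrying a cell-cycle control defect. Growth inhibition was scored against vehicle-treated controls.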

[6] = NCI Yeast Anticancer Drug Screen. Data for the mlh1 rad18 strain (AID 175); details: S. cerevisiae mlh1 rad18 strain growth inhibition, hits give high values
Procedure, shortened: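 Yeast w/ defined DNA-repair lesions; compound exposure; growth vs vehicle controls → % inhibition.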

[7] = at 5.0 µM (retest, dose inferred, filed as 0.5)
[8] = at 50.0 µM (retest, dose inferred, filed as 5.0)

## CCOC(=O)c1cnn(-c2ccccc2)c1N
[1]; [7]
  growth inhibition: 62%
[1]; [8]
  growth inhibition: 98% (active)
[1]; at 50.0 µM
  growth inhibition: 88.8% (active)
[2]; [7]
  growth inhibition: 26%
[2]; [8]
  growth inhibition: 99% (active)
[2]; at 50.0 µM
  growth inhibition: 92.8% (active)
[3]; [7]
  growth inhibition: 18%
[3]; [8]
  growth inhibition: 98% (active)
[3]; at 50.0 µM
  growth inhibition: 89.4% (active)
[4]; [7]
  growth inhibition: 15%
[4]; [8]
  growth inhibition: 97% (active)
[4]; at 50.0 µM
  growth inhibition: 86.6% (active)
[5]; [7]
  growth inhibition: 63%
[5]; [8]
  growth inhibition: 98% (active)
[5]; at 50.0 µM
  growth inhibition: 90.2% (active)
[6]; [7]
  growth inhibition: 23%
[6]; [8]
  growth inhibition: 98% (active)
[6]; at 50.0 µM
  growth inhibition: 88.2% (active)

## C(=C/c1ccnc2ccccc12)/c1cccs1
[1]; [7]
  growth inhibition: -2%
[1]; [8]
  growth inhibition: 93% (active)
[1]; at 50.0 µM
  growth inhibition: 98.2% (active)
[2]; [7]
  growth inhibition: 1%
[2]; [8]
  growth inhibition: 93% (active)
[2]; at 50.0 µM
  growth inhibition: 98.8% (active)
[3]; [7]
  growth inhibition: 2%
[3]; [8]
  growth inhibition: 91% (active)
[3]; at 50.0 µM
  growth inhibition: 98.8% (active)
[4]; [7]
  growth inhibition: 0%
[4]; [8]
  growth inhibition: 57%
[4]; at 50.0 µM
  growth inhibition: 98.1% (active)
[5]; [7]
  growth inhibition: 4%
[5]; [8]
  growth inhibition: 81% (active)
[5]; at 50.0 µM
  growth inhibition: 98.3% (active)
[6]; [7]
  growth inhibition: -2%
[6]; [8]
  growth inhibition: 94% (active)
[6]; at 50.0 µM
  growth inhibition: 98.2% (active)

## O=C(c1ccccc1)C(c1ccccc1)C1(O)C(=O)Nc2c(Cl)cc(Cl)cc21 (configuration not stated)
[1]; [7]
  growth inhibition: 13%
[1]; [8]
  growth inhibition: 13%
[1]; at 50.0 µM
  growth inhibition: 92.8% (active)
[2]; [7]
  growth inhibition: -6%
[2]; [8]
  growth inhibition: -6%
[2]; at 50.0 µM
  growth inhibition: 93.3% (active)
[3]; [7]
  growth inhibition: -18%
[3]; [8]
  growth inhibition: -18%
[3]; at 50.0 µM
  growth inhibition: 92% (active)
[4]; [7]
  growth inhibition: -6%
[4]; [8]
  growth inhibition: -6%
[4]; at 50.0 µM
  growth inhibition: 87% (active)
[5]; [7]
  growth inhibition: -5%
[5]; [8]
  growth inhibition: -5%
[5]; at 50.0 µM
  growth inhibition: 93.2% (active)
[6]; [7]
  growth inhibition: 0%
[6]; [8]
  growth inhibition: 0%
[6]; at 50.0 µM
  growth inhibition: 92.2% (active)

## O=S(=O)(c1ccc2c(c1)CCCN2)N1CCC[C@H]2CCCC[C@@H]21
[1]; [7]
  growth inhibition: 7%
[1]; [8]
  growth inhibition: 94% (active)
[1]; at 50.0 µM
  growth inhibition: 95.3% (active)
[2]; [7]
  growth inhibition: -2%
[2]; [8]
  growth inhibition: 96% (active)
[2]; at 50.0 µM
  growth inhibition: 96.8% (active)
[3]; [7]
  growth inhibition: 0%
[3]; [8]
  growth inhibition: 95% (active)
[3]; at 50.0 µM
  growth inhibition: 97.1% (active)
[4]; [7]
  growth inhibition: 32%
[4]; [8]
  growth inhibition: 94% (active)
[4]; at 50.0 µM
  growth inhibition: 95.5% (active)
[5]; [7]
  growth inhibition: 14%
[5]; [8]
  growth inhibition: 96% (active)
[5]; at 50.0 µM
  growth inhibition: 98.2% (active)
[6]; [7]
  growth inhibition: 11%
[6]; [8]
  growth inhibition: 93% (active)
[6]; at 50.0 µM
  growth inhibition: 95% (active)

## Cc1c(C)c(C[P+](CCP(c2ccccc2)c2ccccc2)(c2ccccc2)c2ccccc2)c(C)c(C)c1C[P+](CCP(c1ccccc1)c1ccccc1)(c1ccccc1)c1ccccc1
[1]; [7]
  growth inhibition: 18%
[1]; [8]
  growth inhibition: 36%
[1]; at 50.0 µM
  growth inhibition: 29.8%
[2]; [7]
  growth inhibition: 11%
[2]; [8]
  growth inhibition: 13%
[2]; at 50.0 µM
  growth inhibition: 16.5%
[3]; [7]
  growth inhibition: 7%
[3]; [8]
  growth inhibition: 41%
[3]; at 50.0 µM
  growth inhibition: 59.5%
[4]; [7]
  growth inhibition: -14%
[4]; [8]
  growth inhibition: 2%
[4]; at 50.0 µM
  growth inhibition: -1.3%
[5]; [7]
  growth inhibition: 14%
[5]; [8]
  growth inhibition: 21%
[5]; at 50.0 µM
  growth inhibition: -5.8%
[6]; [7]
  growth inhibition: 13%
[6]; [8]
  growth inhibition: 33%
[6]; at 50.0 µM
  growth inhibition: 35.2%

## Cc1cc(C(O)(c2cc(C)c(O)c(C(=O)O)c2)c2cc(C)c(O)c(C(=O)O)c2)cc(C(=O)O)c1O
[1]; [7]
  growth inhibition: 2%
[1]; [8]
  growth inhibition: -5%
[1]; at 50.0 µM
  growth inhibition: 12.4%
[2]; [7]
  growth inhibition: 2%
[2]; [8]
  growth inhibition: -11%
[2]; at 50.0 µM
  growth inhibition: -18%
[3]; [7]
  growth inhibition: 0%
[3]; [8]
  growth inhibition: 1%
[3]; at 50.0 µM
  growth inhibition: 5.35%
[4]; [7]
  growth inhibition: 6%
[4]; [8]
  growth inhibition: -5%
[4]; at 50.0 µM
  growth inhibition: 21.9%
[5]; [7]
  growth inhibition: -43%
[5]; [8]
  growth inhibition: -3%
[5]; at 50.0 µM
  growth inhibition: -11.7%
[6]; [7]
  growth inhibition: 2%
[6]; [8]
  growth inhibition: -9%
[6]; at 50.0 µM
  growth inhibition: 10.3%

## NNC(=O)N/N=C(/CC1(O)C(=O)Nc2ccc(Br)cc21)c1ccccc1 (configuration not stated)
[1]; [7]
  growth inhibition: -1%
[1]; [8]
  growth inhibition: 83% (active)
[1]; at 50.0 µM
  growth inhibition: 88.3% (active)
[2]; [7]
  growth inhibition: 1%
[2]; [8]
  growth inhibition: 66%
[2]; at 50.0 µM
  growth inhibition: 83.8% (active)
[3]; [7]
  growth inhibition: -2%
[3]; [8]
  growth inhibition: 86% (active)
[3]; at 50.0 µM
  growth inhibition: 89.6% (active)
[4]; [7]
  growth inhibition: -5%
[4]; [8]
  growth inhibition: 48%
[4]; at 50.0 µM
  growth inhibition: 10.2%
[5]; [7]
  growth inhibition: 8%
[5]; [8]
  growth inhibition: 91% (active)
[5]; at 50.0 µM
  growth inhibition: 81.3% (active)
[6]; [7]
  growth inhibition: 0%
[6]; [8]
  growth inhibition: 71% (active)
[6]; at 50.0 µM
  growth inhibition: 93.7% (active)

## O=C1C2=C(c3ccccc31)C(c1ccccc1Cl)NC(=S)N2 (configuration not stated)
[1]; [7]
  growth inhibition: -5%
[1]; [8]
  growth inhibition: 11%
[1]; at 50.0 µM
  growth inhibition: 82.2% (active)
[2]; [7]
  growth inhibition: -11%
[2]; [8]
  growth inhibition: 13%
[2]; at 50.0 µM
  growth inhibition: 39.3%
[3]; [7]
  growth inhibition: -18%
[3]; [8]
  growth inhibition: -4%
[3]; at 50.0 µM
  growth inhibition: 78.5% (active)
[4]; [7]
  growth inhibition: 20%
[4]; [8]
  growth inhibition: 40%
[4]; at 50.0 µM
  growth inhibition: 63.4%
[5]; [7]
  growth inhibition: 14%
[5]; [8]
  growth inhibition: 60%
[5]; at 50.0 µM
  growth inhibition: 70% (active)
[6]; [7]
  growth inhibition: -8%
[6]; [8]
  growth inhibition: 40%
[6]; at 50.0 µM
  growth inhibition: 74.8% (active)

## CCCn1c(=O)c2ccccc2[n+]2c(-c3ccc([N+](=O)[O-])cc3)csc12
[1]; [7]
  growth inhibition: 5%
[1]; [8]
  growth inhibition: 91% (active)
[1]; at 50.0 µM
  growth inhibition: 93% (active)
[2]; [7]
  growth inhibition: 1%
[2]; [8]
  growth inhibition: 92% (active)
[2]; at 50.0 µM
  growth inhibition: 91.8% (active)
[3]; [7]
  growth inhibition: 1%
[3]; [8]
  growth inhibition: 67%
[3]; at 50.0 µM
  growth inhibition: 92.1% (active)
[4]; [7]
  growth inhibition: -7%
[4]; [8]
  growth inhibition: 77% (active)
[4]; at 50.0 µM
  growth inhibition: 67.1%
[5]; [7]
  growth inhibition: -17%
[5]; [8]
  growth inhibition: 97% (active)
[5]; at 50.0 µM
  growth inhibition: 93.5% (active)
[6]; [7]
  growth inhibition: 11%
[6]; [8]
  growth inhibition: 85% (active)
[6]; at 50.0 µM
  growth inhibition: 92.2% (active)
